Pf growth 48h: P. falciparum growth inhibition at 48 hours (one generation). P. falciparum luciferase growth in erythrocytes, 48 h. Potency, µM (top dose mostly 28.7 µM), hits mostly inhibitors. hit rate 5.9% among 310,000. AID 504832
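In quantitative HTS format, infected erythrocytes bearing luciferase-reporter parasites were treated for a single generation at 37 C. Luminescence after adding detection reagent served as the growth measure.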
CHX counter: affects cycloheximide protein synthesis inhibition readout, counter-screen; cell reporter, cycloheximide protein synthesis inhibition counterscreen; max response, %; hit rate 12% among 300,000; in the data active means max response mostly above about 13%, no sharp cut-off; inactive means mostly below about 14%; further: read at 38.3 µM for the half of the compounds with a filed dose
Pf growth 96h: P. falciparum growth inhibition at 96 hours; P. falciparum luciferase reporter growth, 96 h; Potency, µM (highest dose often 28.7 µM), hits mostly inhibitors; hit rate 6.9% among 320,000; AID 504834
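Cell-based qHTS: luciferase-tagged P. falciparum in erythrocytes (2% hematocrit, 0.05% parasitemia final) incubated with compounds for 96 hours, 37 C, 5% CO2; luciferase detection reagent then added and luminescence measured.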
Shiga inhibitor: blocks Shiga toxin action in Vero cells; hit rate 9.2% among 290,000; inhibition, % at 38.7 µM; AID 2315; Vero cells, Shiga toxin protein synthesis inhibition reporter; in the data active means inhibition mostly above about 28%, no sharp cut-off; inactive means mostly below about 43%
Numbers stand for hits; n = inactive; u = inconclusive; x = no result shown; [ ] = another dose, or the depositor's remark. Rows were chosen to be rich in hits. Some 21% of all compounds tested hit in one or more screens of this group. Unless noted, the call rests on the fitted dose curve; in most records, active means well fitted inhibition curve with a large enough effect; inconclusive means small, poorly fitted or top-dose-only effect, or another doubt; inactive means no such curve, though single readings can be large or run the other way.

SMILES | Pf growth 48h | CHX counter | Pf growth 96h | Shiga inhibitor
CN(c1ccc(C(=O)NCCCn2ccnc2)cc1)S(C)(=O)=O | n | n | n | n
CN(C)C=Nc1c(I)cc(I)c(CCC(=O)O)c1I | n | x | n | x
O=C(COc1ccc(S(=O)(=O)N2CCCC2)cc1)N1CCCCC1 | n | n | n | n
Nc1cccc(NC(=O)c2ccco2)c1 | n | 8.1 | u | n
COc1ccc(CC(=O)Nc2cccc(SC)c2)cc1 | n | 17 | n | n
O=C(O)CCN1C(=O)C2CCCCC2C1=O (stereo not drawn) | x | n | 0.74µM | n
Cc1ccc(F)cc1NC(=O)c1cnccn1 | n | n | n | n
CCNC(=O)CC1C(=O)N(c2ccccc2)C(=O)N1Cc1ccc(OC)cc1 (stereo not drawn) | n | 13 | u | n
CCCCc1nc2cc(C(=O)N3CCCCC3CCNC(C)=O)ccc2o1 (stereo not drawn) | n | n | n | n
CCOc1ccc(NC(=O)NCc2ccccn2)cc1 | n | n | n | n
O=C(Nc1c(F)cccc1F)c1ccc2c(c1)CCN2S(=O)(=O)c1ccccc1 | n | n | n | n
CC(C)Cn1c(SCC#N)nc2ccccc2c1=O | n | n | n | n
Cc1ccc(NC(=O)CSc2nnc(-c3ccncc3)n2C)cc1S(=O)(=O)N1CCOCC1 | u | n | u | n
CC(=O)Nc1ccc(SCC(CC(C)C)N2CCN(CCc3ccccc3)CCC2=O)cc1 (stereo not drawn) | x | n | x | n
CCOc1ccc(NC(=O)CSc2nccn2C)cc1 | n | 42 | n | 48
O=C(Nc1nnc(Cc2ccc(Cl)cc2)s1)c1cccs1 | n | n | n | n
CC1=CC(=NOC(=O)/C=C/c2ccccc2)C=C(C)C1=O | u | 13 | n | n
O=C(CN1C(=O)NC(Cc2ccccc2)C1=O)Nc1ccc(OC(F)F)cc1 (stereo not drawn) | n | x | 13µM | x
COc1cc(CC(=O)OCC(=O)NCCc2ccc(S(N)(=O)=O)cc2)cc(OC)c1OC | n | x | n | x
Cc1sc2ncnc(N/N=C/c3cccc(O)c3)c2c1C | n | 42 | n | 29
Cc1ccc(C(=O)Nc2ccnc(-c3ccncc3)n2)cc1 | n | n | n | n
OCC[C@@H]1C[C@H](O)[C@@H](O)[C@]2(OCc3ccccc32)O1 | n | n | u | n
CN(Cc1ccccc1F)C(=O)c1ccccc1Sc1ccccc1C#N | n | n | u | n
CC(=O)CSc1nc2ccc(Nc3nc(N4CCOCC4)nc(N4CCOCC4)n3)cc2s1 | u | n | 6.6µM | n
c1ccc2c(CN3CCCCCC3)c[nH]c2c1 | n | 39 | n | 73
SMILES | Pf growth 48h | CHX counter | Pf growth 96h | Shiga inhibitor
CCN(CC)S(=O)(=O)c1cccc(NC(=O)C2SC(=Nc3ccc(C)cc3C)C(C(=O)NC(C)COC)=C2N)c1 (stereo not drawn) | x | n | 3.7µM | n
COc1ccc(CNC(=O)Nc2cccc(Cl)c2)cc1 | n | 43 | 10µM | 46
Cc1ccc(CN2CCN(/N=C/c3cccs3)CC2)cc1 | n | n | u | n
COc1cc2ccccc2nn1 | n | n | n | n
Cc1cccc(N=C2NC(=O)/C(=C/c3cccn3C)S2)c1 | u | 27 | u | 52
Cc1ccc(CSc2nc3nc(C)cc(C)c3c(=O)[nH]2)cc1 | n | n | n | n
CC(C)C[C@H](NC(=O)[C@H](CCCCN)NC(=O)[C@H](CCC(N)=O)NC(=O)[C@H](Cc1cnc[nH]1)NC(=O)[C@H](Cc1cnc[nH]1)NC(=O)[C@@H](N)C(C)C)C(=O)N[C@H](C(=O)N[C@@H](Cc1ccccc1)C(=O)N[C@@H](Cc1ccccc1)C(=O)N[C@@H](C)C(=O)N[C@@H](CCC(=O)O)C(=O)N[C@@H](CC(=O)O)C(=O)N[C@H](C(=O)NCC(=O)N[C@@H](CO)C(=O)N[C@@H](CC(N)=O)C(=O)N[C@@H](CCCCN)C(=O)O)C(C)C)C(C)C | x | n | x | n
CCCCn1c2ccc(F)cc2c2nnc(SCCN3CCOCC3)nc21 | u | n | 2.6µM | n
CC(C)CC(=O)NC(c1ccccc1)c1c(O)ccc2ccccc12 (stereo not drawn) | u | n | u | n
Cc1cccc(OCCCC(=O)N2CCCc3ccccc32)c1C | x | 27.8 | u | n
CC(=O)OCCCn1c(C)[n+](C)c2cc(Cl)c(Cl)cc21 | 5.2µM | n | n | n
COC(=O)C1(C)NC(=O)c2ccccc2N1 (stereo not drawn) | n | 15 | 13µM | n
Cc1ccccc1SCC(=O)OCC(=O)NCCNC(=O)COC(=O)CSc1ccccc1C | n | x | n | x
CCc1cc(C(=O)O)c(NC(=O)/C=C/c2ccc(OC)cc2)s1 | n | 32 | n | n
COc1cc(CN(C2CCCCC2C)S(=O)(=O)c2ccc(S(=O)(=O)NC3CC3)cc2)cc(OC)c1OC (stereo not drawn) | 8.28µM | n | n | n
O=C(c1cccc([N+](=O)[O-])c1)N1CCOCC1 | n | n | u | n
O=[N+]([O-])c1cc(S(=O)(=O)NCCN2CCOCC2)ccc1Sc1nnnn1-c1ccccc1 | 13µM | 16 | u | n
CCOc1ccc2c(c1)C(N(CCN1CCOCC1)C(=S)Nc1ccccc1OC)CC(C)(C)O2 (stereo not drawn) | u | n | 10.4µM | n
O=C1CC(c2nc3ccccc3[nH]2)CN1c1ccccc1 (stereo not drawn) | n | n | x | n
COc1cccc(C2CC(c3ccc(Br)cc3)=NN2C(=O)c2ccncc2)c1OC (stereo not drawn) | 12µM | n | u | n
NC(=O)C1CCCN(CC(=O)Nc2ccccc2C(=O)NC2CC2)C1 (stereo not drawn) | n | x | n | x
CN(C)S(=O)(=O)N1CCc2ccc(NC(=O)c3ccccc3Cl)cc2C1 | n | 11.5 | 5.86µM | n
Cc1ccc(S(=O)(=O)N2CC(O)CC2C(=O)OCC(=O)c2ccccc2Cl)cc1C (stereo not drawn) | n | n | n | n
C[C@H](N)C(=O)N1CCC(C(=O)N[C@@H](Cc2ccccc2)C(=O)Nc2ccc(F)cc2)CC1 | n | n | n | n
Cc1nc2scc(C)n2c(=O)c1S(=O)(=O)Nc1ccc(N2CCOCC2)c(Cl)c1 | n | n | 9.3µM | n
SMILES | Pf growth 48h | CHX counter | Pf growth 96h | Shiga inhibitor
O=c1[nH]c(C2CCCN(S(=O)(=O)c3ccc(F)cc3)C2)nc2c1nnn2Cc1ccccc1 (stereo not drawn) | 13µM | n | n[5.75 µM] | n
O=C1CC(c2ccco2)CC(O)=C1C=Nc1ccc(Br)cc1 (stereo not drawn) | n | n | x | n
COc1ccc(/C=C/C(=O)Nc2cccc(C(C)=O)c2)cc1 | n | 60 | u | 68
O=C(NC(=S)Nc1nc2ccccc2s1)c1ccco1 | n | 35.4 | n | 29.7
C=CCN1CCN(C(=O)c2c(-c3ccccc3)noc2C)CC1 | n | n | n | n
CCCCCCCc1c(C)nc(N2CCOCC2)[nH]c1=O | 1.5µM | n | x | n
Cc1nc(CS(=O)(=O)c2ccc(Cl)cc2)cc(Sc2ccccc2Cl)n1 | u | n | u | n
Cc1ccc(Cl)cc1NC(=O)C[n+]1ccc(Cc2ccc([N+](=O)[O-])cc2)cc1 | u | n | 1.9µM | n
S=C(Nc1cccc(Cl)c1Cl)N1CCCC1 | n | n | u | n
COc1ccc(NC(=O)Nc2cccnc2)c(OC)c1 | n[5.75 µM] | n | n[1.15 µM] | n
O=C(Nc1ccccc1)c1nnn(Cc2ccccc2)c1NC(=O)C(F)(F)F | n | 45 | n | 79
O=C1C(Cc2ccccc2O)NC(=S)N1c1ccccc1 (stereo not drawn) | n | n | n | n
CN(C)S(=O)(=O)c1ccc(N2CCCC2)c(C(=O)OCC(=O)N2CCN(c3ccccc3)CC2)c1 | 15µM | x | n | x
COc1cc(OC)cc(-c2c(-c3cccs3)c3cc(-c4ccc5[nH]ccc5c4)ccc3n2C)c1 | 6.57µM | x | 2.33µM | x
CCOc1ccc(-c2cnc(NCc3cccc4ccccc34)n2CCOC)cc1 | u | n | n | n
COc1ccc(Cc2nnc(NC(=O)c3ccc(F)cc3)s2)cc1OC | u | n | n | x
